Screening results (PubChem BioAssay)
An excerpt weighted towards active compounds, which were near 5.4% of everything screened.
Lassa entry inh = blocks Lassa virus binding to or entry into cells; Potency, µM (titrated, usually from 37.9 µM), actives largely listed as inhibitors; Lassa virus pseudotype entry inhibition, cell reporter; 300,000 compounds, 1.2% hits; calls by dose curve; tested in HEK293 cells; further: nearly all actives have a fitted effect of over 50% in size
FMDV antiviral = blocks foot and mouth disease virus; FMDV antiviral cell-based qHTS; Potency, µM (titrated, usually from 57.9 µM), most hits filed as inhibitors; 410,000 compounds, 1.2% hits; AID 1159524; calls by dose curve; tested in HEK293T cells; further: read-out not given here; nearly all actives have a fitted effect of over 45% in size
Vaccinia Venus = inhibitors of vaccinia virus (Venus reporter); 330,000 compounds, 0.46% hits; Potency, µM (highest dose often 36.5 µM), usual class: inhibitors; AID 720580; Vaccinia virus Venus reporter expression, fluorescence; calls by dose curve; tested in A549 cells; further: nearly all actives have a fitted effect of over 30% in size
Vaccinia mCherry = inhibitors of vaccinia virus infection (mCherry reporter signal) | Potency, µM (doses to about 36.5 µM), actives largely listed as inhibitors | Vaccinia virus mCherry reporter infection, fluorescence | 310,000 compounds, 0.63% hits; calls by dose curve; tested in A549 cells; further: nearly all actives have a fitted effect of over 35% in size
Sm TGR block = inhibitors of Schistosoma mansoni thioredoxin glutathione reductase | 360,000 compounds, 3% hits | Potency, µM (series often up to 114 µM), most hits filed as inhibitors | purified TGR, DTNB reduction, TNB absorbance 405 nm | Q962Y6 | AID 485364; active means well fitted inhibition curve with a large enough effect; inconclusive means small, poorly fitted or top-dose-only effect; inactive means no such curve, though single readings can be large or run the other way; further: nearly all actives have a fitted effect of over 60% in size
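First, TGR (20 nM dispensed) and NADPH were mixed with compound. Second, a 15 min room-temperature incubation followed. Third, further NADPH and then DTNB were added to start the reaction. Finally, TNB absorbance was monitored kinetically.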
MARV entry inh = Marburg virus entry inhibition; Marburg virus pseudotyped entry inhibition, cell reporter; Potency, µM (highest dose often 37.8 µM), most hits filed as inhibitors; 300,000 compounds, 1.8% hits; AID 540276; calls by dose curve; tested in HEK293 cells
Numbers stand for hits; [ ] = another dose, or the depositor's remark.

N#CC(C#N)=NNc1ccc(-n2ccc(C(F)(F)F)n2)cc1 was read as Lassa entry inh inconclusive, FMDV antiviral inconclusive, Vaccinia Venus inconclusive, Vaccinia mCherry inconclusive, Sm TGR block inconclusive and MARV entry inh 3.16µM.
For COc1cc2ncn(-c3cc(OCCc4ccccc4)c(C(N)=O)s3)c2cc1OC the results were Lassa entry inh 17.7µM.
`CC(=O)N1c2ccc(S(=O)(=O)NCC3CCC(C(=O)Nc4cccc(C)c4C)CC3)cc2CC1C` (stereo not drawn) gave Lassa entry inh inactive, FMDV antiviral inconclusive, Vaccinia Venus inactive, Vaccinia mCherry inactive and Sm TGR block inactive.
Screening Clc1ccc(OCc2cc(-c3ccccc3)no2)c(Cl)c1 returned Lassa entry inh 11.2µM, FMDV antiviral inactive, Vaccinia Venus inactive, Vaccinia mCherry inactive, Sm TGR block inactive and MARV entry inh 7.08µM.
Screening O=C(c1ccncc1)c1ccc(N2CCN(C3CC(=O)N(Cc4cccs4)C3=O)CC2)cc1 (stereo not drawn) returned FMDV antiviral 25µM and Sm TGR block inconclusive.
`OC(c1ccccc1)c1ncc(-c2ccc(Oc3ccccc3)cc2)[nH]1` (stereo not drawn) gave FMDV antiviral inactive, Vaccinia Venus inconclusive and Vaccinia mCherry 15.8µM.
For Cc1ccc(Sc2cc(C(=O)NCCCN(C)C)c3ccccc3n2)cc1 the results were Lassa entry inh inconclusive, FMDV antiviral inactive, Vaccinia Venus inconclusive, Vaccinia mCherry inactive, Sm TGR block 39.8µM and MARV entry inh inconclusive.
Cc1ccc2c(c1)c1c(c(=O)n(-c3cccc(Cl)c3)c(=O)n1CC(=O)NCCC1=CCCCC1)n2C was read as Lassa entry inh inactive, FMDV antiviral inactive, Vaccinia Venus inactive, Vaccinia mCherry inactive, Sm TGR block inactive and MARV entry inh inactive.
`CCOC(=O)CSc1nnc(NC(=O)c2cc([N+](=O)[O-])cc([N+](=O)[O-])c2)s1` gave Lassa entry inh inactive, FMDV antiviral 35µM, Vaccinia Venus inactive, Vaccinia mCherry inactive, Sm TGR block inactive and MARV entry inh inactive.
Screening Cc1ccc(-n2ncc3c(NCCCN4CCOCC4)ncnc32)cc1C returned Lassa entry inh inactive, FMDV antiviral inactive, Vaccinia Venus inactive, Vaccinia mCherry inactive and Sm TGR block inactive.
For C/C(=N/NC(=O)CNC(=O)c1ccccn1)c1cccc([N+](=O)[O-])c1 the results were Lassa entry inh inactive, FMDV antiviral inactive, Vaccinia Venus inactive, Vaccinia mCherry inactive, Sm TGR block 20µM and MARV entry inh inactive.
Screening CC(C)(C)OC(=O)NCc1ccc(CNC(=O)c2nc[nH]c2C(=O)N2CCN(c3ccccc3)CC2)cc1 returned FMDV antiviral 20µM, Vaccinia Venus inconclusive, Vaccinia mCherry inactive and Sm TGR block inactive.
CCOC(=O)C1CCCN(C(=O)c2ccc(S(=O)(=O)NCc3ccco3)cc2)C1 (stereo not drawn) was read as Lassa entry inh inactive, FMDV antiviral inactive, Vaccinia Venus inactive, Vaccinia mCherry inactive, Sm TGR block 25.1µM and MARV entry inh inactive.
CS(=O)(=O)Nc1cccc(C2=NN(S(=O)(=O)c3ccc(F)cc3)C(c3cccs3)C2)c1 (stereo not drawn) was read as Lassa entry inh inactive, FMDV antiviral inactive, Vaccinia Venus inactive, Vaccinia mCherry inactive, Sm TGR block inactive and MARV entry inh inactive.
For COC(=O)/C=c1\s/c(=C(/C#N)C(=O)NCc2ccco2)n(-c2ccccc2)c1=O the results were MARV entry inh inactive.
Cc1ccc(C)c(S(=O)(=O)N2CCN(CC(=O)NC(=O)NCc3ccccc3)CC2)c1 was read as Lassa entry inh 25.9µM, FMDV antiviral inconclusive, Sm TGR block inactive and MARV entry inh inconclusive.
Screening O=[N+]([O-])c1ccc(NC(=S)NCCc2ccc(Cl)cc2)cc1 returned Lassa entry inh inconclusive, FMDV antiviral inactive, Vaccinia Venus 11.2µM, Vaccinia mCherry inconclusive, Sm TGR block inconclusive and MARV entry inh inconclusive.
For O=C(NC1CCCCC1)c1ccc(S(=O)(=O)NCc2ccco2)cc1 the results were Lassa entry inh inactive, FMDV antiviral inactive, Sm TGR block 44.7µM and MARV entry inh inactive.
CCOc1cc(C(=O)Nc2ccc3nc(Nc4cccc(Cl)c4)cc(C)c3c2)cc(OCC)c1OCC was read as Lassa entry inh inactive, FMDV antiviral inactive, Vaccinia Venus inactive, Vaccinia mCherry inactive and Sm TGR block inactive.
Screening c1cc2cc(CNc3nc(NCC4CC4)nc4ccsc34)ccc2o1 returned FMDV antiviral inconclusive, Vaccinia Venus inactive and Vaccinia mCherry inconclusive.
For O=C(c1ccco1)N(Cc1ccccc1)Cc1ccccn1 the results were Lassa entry inh inactive, FMDV antiviral inactive, Vaccinia Venus inactive, Vaccinia mCherry inactive and MARV entry inh inactive.
Cc1ccc(C2=NC(C(F)(F)F)(C(F)(F)F)c3c(n(-c4ccc(F)cc4)c(=O)[nH]c3=O)N2)cc1 was read as Lassa entry inh inconclusive, FMDV antiviral inconclusive, Vaccinia Venus inconclusive, Vaccinia mCherry inconclusive, Sm TGR block inactive and MARV entry inh inconclusive.
O=C(Nc1ccc[n+](CC(=O)c2cccc3ccccc23)c1)c1ccccc1 was read as Lassa entry inh inconclusive, FMDV antiviral inconclusive, Vaccinia Venus inconclusive, Vaccinia mCherry 16µM, Sm TGR block inactive and MARV entry inh inconclusive.
For O=C(COc1ccc(Cl)cc1)Nc1nc(-c2ccc(S(=O)(=O)N3CCOCC3)cc2)cs1 the results were Lassa entry inh inconclusive, FMDV antiviral inconclusive, Sm TGR block inactive and MARV entry inh inconclusive.
COc1ccc([C@H]2CC(=O)C=C(c3cc(F)ccc3F)C2)cc1OC was read as FMDV antiviral 32µM, Vaccinia Venus inconclusive, Vaccinia mCherry inactive and Sm TGR block inactive.
For Cc1cnc(C)c(-c2cc(F)cc3c2OC(CNC(=O)CN2CCCC2)C3)n1 (stereo not drawn) the results were FMDV antiviral inactive, Vaccinia Venus inactive and Vaccinia mCherry inactive.
For O=C(NCc1ccco1)c1cccc(S(=O)(=O)N2CCOCC2)c1 the results were Lassa entry inh inactive, FMDV antiviral inactive, Sm TGR block inconclusive and MARV entry inh inactive.
COc1c(C)cc(S(=O)(=O)Nc2cccc(-c3ccc(N4CCOCC4)nn3)c2)c(C)c1C was read as Lassa entry inh inactive, FMDV antiviral inactive, Vaccinia Venus inactive, Vaccinia mCherry inactive and Sm TGR block inactive.
`COc1cccc(C(=O)NC2CC3CCCC(C2)N3CC(=O)Nc2ccccc2C(F)(F)F)c1` (stereo not drawn) gave Lassa entry inh inconclusive, FMDV antiviral inactive, Vaccinia Venus inconclusive, Vaccinia mCherry inconclusive, Sm TGR block inactive and MARV entry inh 11.2µM.
`O=Nc1ccc(/C=C/c2ccnc3ccccc23)cc1` gave Vaccinia Venus inactive and Vaccinia mCherry inactive.
Cc1cc(F)ccc1NC(=O)C1CCCN(S(=O)(=O)c2ccc3c(c2)CCCC(=O)N3)C1 (stereo not drawn) was read as Lassa entry inh inactive, FMDV antiviral inactive, Vaccinia Venus inactive, Vaccinia mCherry inactive and Sm TGR block inactive.
Cc1cccc(C)c1-n1nnnc1C(CCc1ccccc1)N1CCC(n2c(=O)[nH]c3ccccc32)CC1 (stereo not drawn) was read as FMDV antiviral 10µM, Vaccinia Venus inconclusive and Vaccinia mCherry inconclusive.
`CCOC(=O)c1cc2occc2n1CC(=O)N1CCCc2ccccc21` gave Lassa entry inh inconclusive, FMDV antiviral inactive, Vaccinia Venus inactive, Vaccinia mCherry inactive, Sm TGR block 8.9µM and MARV entry inh inactive.
`Cc1ccc2cc(CN(Cc3ccc4c(c3)OCO4)Cc3nnnn3Cc3ccco3)c(=O)[nH]c2c1` gave Lassa entry inh inconclusive, FMDV antiviral inactive, Vaccinia Venus inconclusive, Vaccinia mCherry inactive[1.46 µM], Sm TGR block inconclusive and MARV entry inh inconclusive.
Screening O=C(COC(=O)c1cc(S(=O)(=O)N2CCOCC2)ccc1Cl)NCc1ccco1 returned Lassa entry inh inactive, FMDV antiviral inactive, Vaccinia Venus inactive, Vaccinia mCherry inactive, Sm TGR block inactive and MARV entry inh inactive.
